Source: PubChem BioAssay (EPA / NIEHS)
Records with an inconclusive call do not appear. The source made the active and inactive calls. How the source made its calls: active means hit-call score of the fitted dose curve at least 0.9, where 1 is the maximum; inconclusive means response in the unintended direction; inactive means score below 0.9.

target: Bile acid receptor (Homo sapiens) (UniProt Q96RI1); assay: ATG_FXR_TRANS: Attagene TRANS-FACTORIAL HepG2 Assay for Farnesoid X Receptor (FXR) (AID 2282979); conditions: HepG2 Attagene TRANS FXR-GAL4 reporter transcription;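 further: hits raise reporter mRNA above DMSO so AC50 marks FXR activation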
Sequence (Q96RI1 whole entry, looked up, the tested form may be a part): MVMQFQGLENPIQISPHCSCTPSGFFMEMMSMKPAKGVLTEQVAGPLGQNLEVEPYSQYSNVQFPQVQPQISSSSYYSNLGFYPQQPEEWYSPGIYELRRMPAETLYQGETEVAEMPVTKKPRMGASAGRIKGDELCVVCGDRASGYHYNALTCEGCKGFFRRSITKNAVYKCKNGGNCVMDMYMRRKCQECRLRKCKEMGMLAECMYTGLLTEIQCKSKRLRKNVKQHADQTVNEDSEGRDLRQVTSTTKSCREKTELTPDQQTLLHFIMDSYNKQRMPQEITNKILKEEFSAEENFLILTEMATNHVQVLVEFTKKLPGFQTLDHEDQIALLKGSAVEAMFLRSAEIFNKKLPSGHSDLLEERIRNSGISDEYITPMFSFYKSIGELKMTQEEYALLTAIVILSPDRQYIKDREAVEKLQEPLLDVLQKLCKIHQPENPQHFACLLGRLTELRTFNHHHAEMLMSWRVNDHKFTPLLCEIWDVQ
In short: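 Reporter transcripts from transfected HepG2 cells were measured 24 h after dosing, using RT-PCR with capillary electrophoresis of 6-FAM-labelled fragments. The read-out reflects activity of exogenous FXR-Gal4 chimera on GAL4-UAS units, with induction relative to DMSO.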

SMILES	outcome
Nc1ccc([N+](=O)[O-])cc1O	inactive
C=C(C)C(=O)OCCC(F)(F)C(F)(F)C(F)(F)C(F)(F)C(F)(C(F)(F)F)C(F)(F)F	inactive
CCN(CC)c1ccc2c(C)cc(=O)oc2c1	inactive
CC(C)OC(=O)c1ccccc1C(=O)OC(C)C	inactive
CS(C)(=O)=O	inactive
CC(C)(C)c1ccc(OC2CCCCC2O)cc1 (centres undefined)	inactive
C=CC(F)(F)C(F)(F)C(F)(F)C(F)(F)C(F)(F)C(F)(F)C(F)(F)C(F)(F)C=C	inactive
COC(=O)C1CCC(C(=O)OC)CC1 (centres undefined)	inactive
FC(F)(F)C(F)(F)C(F)(F)C(F)(F)C(F)(F)C(F)(F)C(F)(F)I	inactive
CCC(=O)OCCc1ccccc1	inactive
C(=C(c1ccccc1)c1ccccc1)c1ccccc1	inactive
CCc1ccc(C(c2ccc(CC)cc2)C(Cl)Cl)cc1	inactive
FC(F)(F)C(F)(F)C(F)(F)C(F)(F)C(F)(F)C(F)(F)CC1CO1 (centres undefined)	inactive
COC(=O)CCC(F)(F)C(F)(F)C(F)(F)C(F)(F)F	inactive
O=P(O)(O)OCCC(F)(F)C(F)(F)C(F)(F)C(F)(F)C(F)(F)C(F)(F)F	inactive
FC(F)(Br)C(F)(F)C(F)(F)C(F)(F)C(F)(F)C(F)(F)Br	inactive
CCCCOCCOCCOC(=O)CCCCC(=O)OCCOCCOCCCC	inactive
N=C(N)C(F)(F)C(F)(F)C(F)(F)C(F)(F)C(F)(F)C(F)(F)C(F)(F)F	inactive
CCCCCCCCC(F)(F)C(F)(F)C(F)(F)C(F)(F)C(F)(F)C(F)(F)F	inactive
Nc1cc(Cl)c(N)c(Cl)c1	inactive
FC(F)(F)C(F)(F)C(F)(F)C(F)(F)C(F)(F)C(F)(F)C(F)(F)C(F)(F)CCS	inactive
O=C(CC(=O)C(F)(F)C(F)(F)F)C(F)(F)F	inactive
FC(F)(F)C(F)(F)C(F)(F)C(F)(F)C(F)(F)CCI	inactive
CNC(=S)NC	inactive
C=CC(=O)OCC(F)(F)C(F)(F)C(F)(F)C(F)(F)C(F)(F)C(F)(F)C(F)(F)F	inactive
CCCCNc1ccccc1	inactive
CO[Si](OC)(c1ccccc1)c1ccccc1	inactive

target: Oxysterols receptor LXR-alpha (Homo sapiens) (UniProt Q13133); assay: ATG_LXRa_TRANS: Attagene TRANS-FACTORIAL HepG2 Assay for human Liver X Receptor alpha (LXRa) (AID 2282980); conditions: HepG2 Attagene TRANS reporter, LXRa transactivation
Sequence (Q13133 whole entry, looked up, the tested form may be a part): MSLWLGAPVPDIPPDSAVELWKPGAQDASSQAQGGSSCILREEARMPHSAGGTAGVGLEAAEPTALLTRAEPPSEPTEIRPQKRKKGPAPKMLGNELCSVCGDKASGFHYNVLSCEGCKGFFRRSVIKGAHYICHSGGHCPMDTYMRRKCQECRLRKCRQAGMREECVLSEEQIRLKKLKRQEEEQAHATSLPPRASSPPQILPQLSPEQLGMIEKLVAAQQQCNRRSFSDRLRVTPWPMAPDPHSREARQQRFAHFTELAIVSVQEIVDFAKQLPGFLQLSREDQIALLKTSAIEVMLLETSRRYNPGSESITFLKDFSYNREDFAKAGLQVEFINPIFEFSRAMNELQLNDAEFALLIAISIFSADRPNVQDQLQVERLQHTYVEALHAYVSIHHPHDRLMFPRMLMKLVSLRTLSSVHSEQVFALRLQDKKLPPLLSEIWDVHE
In short: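 Chemical-induced reporter mRNA measured by RT-PCR with fluorescent labelling and capillary electrophoresis after 24 h dosing of transiently transfected HepG2 cells expressing exogenous NR-Gal4 chimeras; increases scored against DMSO baseline.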

SMILES	outcome	AC50
O=S(=O)(O)c1ccc2ccccc2c1	inactive	
Nc1ccc([N+](=O)[O-])cc1O	inactive	
C=C(C)C(=O)OCCC(F)(F)C(F)(F)C(F)(F)C(F)(F)C(F)(C(F)(F)F)C(F)(F)F	inactive	
CCN(CC)c1ccc2c(C)cc(=O)oc2c1		26.2 µM (active)
CS(C)(=O)=O	inactive	
CC(C)(C)c1ccc(OC2CCCCC2O)cc1 (centres undefined)	inactive	
C=CC(F)(F)C(F)(F)C(F)(F)C(F)(F)C(F)(F)C(F)(F)C(F)(F)C(F)(F)C=C	inactive	
FC(F)(F)C(F)(F)C(F)(F)C(F)(F)C(F)(F)C(F)(F)C(F)(F)I	inactive	
FC(F)(F)C(F)(F)C(F)(F)C(F)(F)C(F)(F)C(F)(F)CC1CO1 (centres undefined)	inactive	
C=CC(=O)OCC(F)(F)C(F)(F)C(F)(F)C(F)(F)COC(=O)C=C	inactive	
FC(F)(Br)C(F)(F)C(F)(F)C(F)(F)C(F)(F)C(F)(F)Br	inactive	
Nc1cc(Cl)c(N)c(Cl)c1	inactive	
FC(F)(F)C(F)(F)C(F)(F)C(F)(F)C(F)(F)C(F)(F)C(F)(F)C(F)(F)CCS	inactive	
O=C(CC(=O)C(F)(F)C(F)(F)F)C(F)(F)F	inactive	
FC(F)(F)C(F)(F)C(F)(F)C(F)(F)C(F)(F)CCI	inactive	
C=CC(=O)OCC(F)(F)C(F)(F)C(F)(F)C(F)(F)C(F)(F)C(F)(F)C(F)(F)F	inactive	
CCCCNc1ccccc1	inactive	
